Measured values reported in PubChem BioAssay.
“And” between values parts separate entries of the source, which are not always exact repeats. Equal values may be shown once. Inconclusive results are not listed. The source made the active and inactive calls. Unless noted, cut-off not given; nearly all actives show AC50 up to about 30 µM.

Columns and labels:
[1] = viability loss in pontine glioma line – cell-based, SU-DIPG-XVII, MIPE5.0, CellTiter-Glo, qHTS, dose response (AID 1347060; cut-off not given, nearly all actives have AC50 up to about 26 µM); conditions: CellTiter-Glo ATP luminescence
[2] = viability loss with induced miR-34 in A549 – imaging, A549 dox-inducible miR-34, nuclei and caspase counts, primary screen (AID 1347080;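 active means compounds whose cell count with miR-34 switched on is under 0.7 times the count with it off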); conditions: A549 miR-34 inducible, Hoechst nuclei count, 48 h
[3] = MELAS cybrid and Rieske KO viability enhancers – cell-based, MELAS cybrids, Rieske KO mouse fibroblasts, CellTiter-Glo, primary screen (AID 1508586;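 active means mean z-score across replicates of 1.96 or higher in either the MELAS or the Rieske mutant cell line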;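 further: z relative to plate mean and SD of compound and empty wells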); conditions: low glucose
[4] = tested on: Hepatitis C virus NS3 helicase; experiment: blockers of NS3h binding to ssDNA – biochemical, fluorescence polarization, LOPAC1280 library, primary screen (AID 687035; in the data active means inhibition above about 37%); conditions: Purified HCV NS3 helicase, Cy5-dT15 ssDNA binding fluorescence polarization; stronger effect = higher value; concentration not given here
[5] = compounds altering Cy5-DNA-NS3h complex signal – biochemical, LOPAC1280, artefact control for HCV NS3 helicase inhibitor project (AID 687037; call rule not given here); conditions: Cy5-DNA-NS3h complex fluorescence interference counterscreen
[6] = viability loss in pontine glioma line – cell-based, SU-DIPG-XIII, MIPE4.0, CellTiter-Glo, qHTS, dose response (AID 1347061; cut-off not given, nearly all actives have AC50 up to about 37 µM;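 further: cells exposed to compound for 48 hours before readout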); conditions: CellTiter-Glo ATP luminescence
[7] = viability loss in pontine glioma line – cell-based, JHH-DIPG-1, MIPE4.0, CellTiter-Glo, qHTS, dose response (AID 1347062; cut-off not given, nearly all actives have AC50 up to about 27 µM;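 on AC50: cells exposed to compound for two days before readout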); conditions: JHH-DIPG-1 viability, CellTiter-Glo ATP luminescence
[8] = viability loss in pontine glioma line – cell-based, SU-DIPG-IV, MIPE4.0, CellTiter-Glo, qHTS, dose response (AID 1347063); conditions: CellTiter-Glo ATP luminescence;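 further: compound exposure lasted 48 hours before the viability readout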
[9] = viability loss in pontine glioma line – cell-based, SU-DIPG-XIII, MIPE5.0, CellTiter-Glo, qHTS, dose response (AID 1347064; cut-off not given, nearly all actives have AC50 up to about 23 µM); conditions: CellTiter-Glo ATP luminescence
[10] = viability loss in pontine glioma line – cell-based, SU-DIPG-XXV, MIPE5.0, CellTiter-Glo, qHTS, dose response (AID 1347065; cut-off not given, nearly all actives have AC50 up to about 26 µM;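 further: cells exposed to compound for 48 hours before ATP readout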); conditions: CellTiter-Glo ATP luminescence
[11] = growth inhibition of DIPG cells – cell-based, MIPE4.0 library, CellTiter-Glo luminescence, qHTS (AID 1347066); conditions: SU-DIPG-VI viability, CellTiter-Glo ATP luminescence;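 further: cells exposed to compound for 48 hours before readout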
[12] = JHH-DIPG-1 glioma cell viability, MIPE5.0 library, CellTiter-Glo luminescence, qHTS (AID 1347067; cut-off not given, nearly all actives have AC50 up to about 26 µM;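 further: cells exposed to compound for 48 hours before readout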); conditions: JHH-DIPG-1 glioma viability, CellTiter-Glo ATP luminescence
[13] = growth inhibition of DIPG cells – cell-based, MIPE5.0 library, qHTS (AID 1347068; cut-off not given, nearly all actives have IC50 up to about 30 µM); conditions: SU-DIPG-XXV viability
[14] = blockers of cellular phospholipid synthesis – cell-based, LOPAC library, screen 4, primary screen (AID 1347384; call rule not given here); conditions: animal cells, phospholipid biosynthesis inhibition screen; at 10 µM
[15] = galactose survival enhancers in mitochondrial complex I cybrids – cell-based, galactose medium, ATP luminescence, primary screen (AID 1645843;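 active means z-score of at least 1.8 in each of two replicates, scored against plate mean and spread of sample wells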;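 further: positive z means more ATP and so rescue of galactose-driven cybrid death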); conditions: complex I mutant cybrid cells, 72 h, stronger effect = higher value
[16] = P. berghei load reduction in hepatocytes – cell-based, HepG2, luciferase luminescence, HepG2 viability, primary screen (AID 624349; in the data active means parasite load remaining mostly below about 12%, no sharp cut-off; inactive means mostly above about 10%;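 further: 100% = mean of DMSO negative control wells on the same plate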); conditions: P. berghei liver stage in HepG2, luciferase luminescence, concentration not given here; parasite load remaining: stronger effect = lower value; viability: measured here: HepG2 viability without parasites
[17] = target: NAD(+) hydrolase SARM1 (Homo sapiens) (UniProt Q6SZW1); experiment: blocking NAD cleavage by SARM1 SAM-TIR – cell lysate, NAD-Glo luminescence (AID 1508614;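 active means compound whose remaining NAD level is above about 45 nM, limit read from the data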); conditions: SAM-TIR HEK293T lysate NADase, at 1 µM, stronger effect = higher value
Sequence of NAD(+) hydrolase SARM1 (Homo sapiens) (Q6SZW1 whole entry, looked up, the tested form may be a part): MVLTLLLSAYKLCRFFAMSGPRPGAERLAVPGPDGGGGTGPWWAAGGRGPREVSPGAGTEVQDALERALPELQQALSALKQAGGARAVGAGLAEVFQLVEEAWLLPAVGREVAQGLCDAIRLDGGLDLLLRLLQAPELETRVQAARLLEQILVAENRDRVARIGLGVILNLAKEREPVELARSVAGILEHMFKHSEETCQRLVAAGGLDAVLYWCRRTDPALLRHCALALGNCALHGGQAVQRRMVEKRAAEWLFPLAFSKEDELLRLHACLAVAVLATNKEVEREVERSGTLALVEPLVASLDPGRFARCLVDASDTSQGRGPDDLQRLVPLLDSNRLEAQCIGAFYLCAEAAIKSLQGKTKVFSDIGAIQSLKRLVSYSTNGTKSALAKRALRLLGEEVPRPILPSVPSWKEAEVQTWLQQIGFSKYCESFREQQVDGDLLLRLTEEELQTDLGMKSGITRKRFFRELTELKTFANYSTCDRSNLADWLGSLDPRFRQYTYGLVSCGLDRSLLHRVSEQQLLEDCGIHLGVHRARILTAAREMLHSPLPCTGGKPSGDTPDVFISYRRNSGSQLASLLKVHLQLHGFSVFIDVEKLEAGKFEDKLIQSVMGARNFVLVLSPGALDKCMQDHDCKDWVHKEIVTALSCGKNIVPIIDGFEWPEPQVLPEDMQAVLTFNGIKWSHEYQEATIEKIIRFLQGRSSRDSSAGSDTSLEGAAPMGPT

[18] = target: Mitogen-activated protein kinase 7 (Homo sapiens) (UniProt Q13164); experiment: Gal4-ERK5 driven luciferase induction – cell-based, HTS, primary screen (AID 1508626;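 active means luciferase signal above three times the same-plate solvent-only control wells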;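 further: luciferase driven by Gal4-ERK5 fusion binding five Gal4 sites before minimal TATA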); conditions: HeLa Gal4-ERK5 transactivation, 18 h, at 5 µM, stronger effect = higher value
Sequence of Mitogen-activated protein kinase 7 (Homo sapiens) (Q13164 whole entry, looked up, the tested form may be a part): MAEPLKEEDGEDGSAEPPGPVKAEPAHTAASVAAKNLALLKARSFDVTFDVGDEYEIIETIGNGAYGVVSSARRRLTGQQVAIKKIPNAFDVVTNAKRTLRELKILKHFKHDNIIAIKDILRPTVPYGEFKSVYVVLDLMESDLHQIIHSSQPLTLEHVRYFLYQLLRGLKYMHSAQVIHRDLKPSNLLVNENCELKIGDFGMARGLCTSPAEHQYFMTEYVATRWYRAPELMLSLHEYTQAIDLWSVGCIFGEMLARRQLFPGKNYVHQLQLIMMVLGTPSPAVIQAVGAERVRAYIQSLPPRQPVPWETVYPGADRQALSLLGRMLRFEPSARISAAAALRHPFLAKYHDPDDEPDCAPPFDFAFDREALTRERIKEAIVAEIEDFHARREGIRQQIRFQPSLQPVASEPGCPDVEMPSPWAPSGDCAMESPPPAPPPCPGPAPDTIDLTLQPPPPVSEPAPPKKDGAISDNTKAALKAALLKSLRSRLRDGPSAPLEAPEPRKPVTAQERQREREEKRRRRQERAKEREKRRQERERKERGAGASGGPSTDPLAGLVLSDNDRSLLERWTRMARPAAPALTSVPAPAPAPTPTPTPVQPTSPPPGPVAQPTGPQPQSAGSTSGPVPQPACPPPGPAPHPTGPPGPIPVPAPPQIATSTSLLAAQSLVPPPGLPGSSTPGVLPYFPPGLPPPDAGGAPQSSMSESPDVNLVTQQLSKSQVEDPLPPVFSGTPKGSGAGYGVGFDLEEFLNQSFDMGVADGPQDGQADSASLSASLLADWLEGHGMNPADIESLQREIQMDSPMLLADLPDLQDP

[19] = stronger effect = lower value, cell number ratio, induced over uninduced
[20] = measured here: relative caspase fold change +Dox/-Dox
[21] = measured here: total cells with miR-34 induction, stronger effect = lower value
[22] = measured here: total cells without miR-34 induction
[23] = MELAS cybrid survival, CellTiter-Glo 48 h, stronger effect = higher value
[24] = Rieske KO mouse fibroblast survival, CellTiter-Glo 72 h

CC(=O)N1CCN(CCOc2ccc(C3CCN(C4=Nn5c(nnc5C(F)(F)F)CC4)CC3)cc2)CC1
inactive: outcome [1] | fold change [2, 19] 0.859 | z-score [3, 23] -0.00811
6900: cell count [2, 22]
0.882: fold change [2, 20]
-0.339: z-score [3, 24]
5930: cell count [2, 21]

CCc1ccc(/C=C2/SC(=S)NC2=O)cc1
8930: cell count [2, 22]
inactive: inhibition [4] -3% | fluorescence ratio (interference) [5] 1 | outcome [6] | outcome [7] | outcome [8] | outcome [9] | outcome [10] | outcome [11] | outcome [12] | outcome [13] | fold change [2, 19] 1 | outcome [14] | z-score [15] -0.65
8940: cell count [2, 21]
1.81: fold change [2, 20]

CCOC(=O)N1CCN(/[N+]([O-])=N/Oc2ccc([N+](=O)[O-])cc2C#N)CC1
inactive: outcome [6]
active: AC50 [7] 1.32 µM

Cc1cn([C@@H]2C[C@@H](O)[C@H](CO)O2)c(=O)[nH]c1=O
inactive: outcome [6] | outcome [7] | outcome [8] | outcome [9] | outcome [10] | outcome [11] | outcome [12] | outcome [13]

O=C1c2c(O)cc(O)cc2O[C@H](c2cc(O)c(O)c(O)c2)[C@H]1O
inactive: outcome [6] | outcome [7] | outcome [8]

CCOC(=O)C1=C[C@@H](OC(CC)CC)[C@H](NC(C)=O)[C@@H](N)C1
9340: cell count [2, 21]
inactive: parasite load remaining [16] 175% and 21.5% | outcome [6] | outcome [7] | outcome [8] | outcome [9] | outcome [10] | outcome [11] | outcome [12] | outcome [13] | fold change [2, 19] 0.9 | z-score [3, 23] 0.348 | remaining NAD [17] 10 nM | luciferase signal [18] 56 AU | z-score [15] 0.705
1.08: fold change [2, 20]
-0.618: z-score [3, 24]
10400: cell count [2, 22]
83.1% and 67.5%: viability [16]

C[C@@H]1C(=O)O[C@H]2CC34[C@H]5C[C@@H](C(C)(C)C)C36[C@@H](OC(=O)[C@@H]6O)O[C@@]4(C(=O)O5)[C@]21O (some centres not stated)
inactive: outcome [6] | outcome [7] | outcome [8] | outcome [9] | outcome [10] | outcome [11] | outcome [12]

COc1ccc(Cc2ccc(NC(N)=O)cc2)cc1-c1cccc(Cl)c1
inactive: outcome [6] | outcome [7] | outcome [8] | outcome [9] | outcome [10] | outcome [11] | outcome [12]

O=S(=O)(N=Cc1c(O)ccc2ccccc12)c1cccs1
inactive: outcome [6] | outcome [7]
active: AC50 [8] 9.35 µM

CNC(=O)c1ccc(Nc2cc(Nc3ccccc3S(=O)(=O)C(C)C)c3cc[nH]c3n2)nc1
active: AC50 [6] 16.6 µM | AC50 [7] 14.8 µM | AC50 [8] 11.8 µM | AC50 [11] 16.6 µM

CC[C@H]1OC(=O)[C@H](C)[C@@H](O[C@H]2C[C@@](C)(OC)[C@@H](O)[C@H](C)O2)[C@H](C)[C@@H](O[C@@H]2O[C@@H](C)C[C@H](N(C)C)[C@H]2O)[C@](C)(O)C[C@@H](C)C(=O)[C@H](C)[C@@H](O)[C@]1(C)O
inactive: outcome [6] | outcome [7] | outcome [8] | outcome [11]

CC(C)(C)COc1ccc(-n2cc(C(=O)O)cn2)cc1C#N
inactive: outcome [6] | outcome [7] | outcome [8] | outcome [10] | outcome [11] | outcome [13]

O=C(O)[C@H]1O[C@H](Oc2cc3oc(-c4ccccc4)cc(=O)c3c(O)c2O)[C@H](O)[C@@H](O)[C@@H]1O
inactive: outcome [6] | outcome [7] | outcome [8] | outcome [11]

COc1ccc(CC2SC(=O)NC2=O)cc1C(=O)NCc1ccc(C(F)(F)F)cc1 (configuration not stated)
inactive: outcome [6] | outcome [7] | outcome [8] | outcome [10] | outcome [11] | outcome [12] | outcome [13]

COc1ccc2cc([S+]([O-])Cc3ncc(C)c(OC)c3C)nc2c1
inactive: outcome [6] | outcome [7] | outcome [8] | outcome [11]

Clc1cccc(-c2nnnn2Cc2cccnc2)c1Cl
inactive: outcome [6] | outcome [7] | outcome [8] | outcome [11]

O=C(NNC(=O)c1ccc(CNS(=O)(=O)c2ccc(F)c(Cl)c2)cc1)c1ccccc1
inactive: outcome [6] | outcome [7] | outcome [8] | outcome [11]

Nc1nc(=O)n([C@H]2CSC(CO)O2)cc1F (some centres not stated)
inactive: outcome [6] | outcome [7] | outcome [8] | outcome [11]

CCCCCCCCCCCCCC(=O)N[C@H](CO)[C@H](O)c1ccc([N+](=O)[O-])cc1
active: AC50 [7] 2.96 µM | AC50 [8] 4.69 µM | AC50 [10] 18.6 µM
6010: cell count [2, 21]
inactive: outcome [6] | fold change [2, 19] 0.96
0.781: fold change [2, 20]
6250: cell count [2, 22]

O=C(O)c1cc(O)c2c(c1)C(=O)c1cccc(O)c1C2=O
inactive: outcome [6] | outcome [7] | outcome [8] | outcome [9] | outcome [12] | outcome [13]

CN(N=O)C(=O)N[C@H]1C(O)OC(CO)[C@@H](O)[C@@H]1O (some centres not stated)
inactive: outcome [6] | outcome [7] | outcome [8] | outcome [11]

N[C@H]1CN(c2c(F)cc3c(=O)c(C(=O)O)cn(C4C[C@H]4F)c3c2Cl)CC12CC2 (some centres not stated)
inactive: outcome [6] | outcome [7] | outcome [8] | outcome [11]

C=C1/C(=C\C=C2/CCC[C@]3(C)[C@@H]([C@H](C)/C=C/[C@H](C)C(C)C)CC[C@@H]23)C[C@@H](O)C[C@@H]1O
inactive: outcome [13]
active: AC50 [6] 8.33 µM | AC50 [7] 0.418 µM | AC50 [8] 5.9 µM | AC50 [10] 18.6 µM | AC50 [11] 23.5 µM | AC50 [12] 26.3 µM
